Assay outcomes: PubChem BioAssay, Sanford-Burnham Center for Chemical Genomics
KKLEB cytotox – counter-screen for CF NF-kB inhibitors: cytotoxicity | KKLEB CF airway cells viability, ATPlite luminescence, overnight; stronger effect = lower value; cells stimulated with P. aeruginosa culture filtrate | AID 602141 | hit rate 0.36% among 360,000 | activity change (cytotoxicity), % at 5 µM;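 active = corrected activity change at or below -50% at 5 µM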
TWEAK-Fn14 inh – TWEAK-Fn14 signaling inhibition. TWEAK-stimulated Fn14 reporter cells, luciferase luminescence, 8 h. inhibition, % at 10 µM. hit rate 2% among 360,000. AID 1159606; in the data active = inhibition above about 50%
TROY signal inh – blocks TROY-dependent signaling in reporter cells; Q293 LMP1-TROYcd NF-kB luciferase reporter, 4 h; inhibition, % at 10 µM; hit rate 0.98% among 360,000;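 active = compounds whose plate-normalised and pattern-corrected inhibition of the luciferase reporter signal at the single screening dose is 50% or more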
Peg3 promoter – Peg3 promoter activity inhibition. inhibition, % at 20 µM. HeLa PEG-Prom luciferase reporter, luminescence, overnight. hit rate 1.7% among 360,000;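 active = inhibition of at least 50% at 20 µM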
CF NFkB block – blocks PAF-induced NF-kB reporter in cystic fibrosis cells. KKLEB NF-kB-GFP reporter, GFP fluorescence overnight. inhibition, % at 5 µM. hit rate 0.86% among 360,000;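 active = at least 50% inhibition at 5 µM, scaled per plate between neutral and stimulator controls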;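 also: PAF is a Pseudomonas aeruginosa culture filtrate used as stimulus; plate controls were PAF-stimulated DMSO wells for no effect and unstimulated DMSO wells for full effect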
HIF-2a inh – inhibitors of HIF-2a; hit rate 0.72% among 360,000; inhibition, % at 18.8 µM; 786-0 RCC cells HIF-2a reporter, luciferase luminescence, overnight; AID 624352;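 active = inhibition of the luminescence signal of 40% or more relative to plate controls, in a single-dose primary screen at 18.75 µM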
Mdm2 MdmX conf – confirmation of inhibitors of human Mdm2/MdmX interaction, set 2; inhibition, % at 8 µM; hit rate 99% among 740; SaOS-2 split-luciferase Mdm2/MdmX complementation, luminescence; shares compounds with HIF-2a inh;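 active = mean inhibition of the luminescence signal across two replicates at or above 26 percent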
HIF-2a conf – HIF-2a inhibition, single concentration confirmation | shares compounds with HIF-2a inh | 786-0 RCC cells, HIF-2a luciferase reporter luminescence, overnight | inhibition, % at 18.8 µM | hit rate 56% among 1,800;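 active = mean inhibition across four replicates of at least 40 percent at the single tested concentration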
HIF-1a counter – inhibits HIF-1a reporter, a counter-screen for HIF-2a inhibitors. shares compounds with HIF-2a inh. MiaPaCa-2 HIF-1a luciferase reporter, desferoxamine, overnight. inhibition, % at 18.8 µM. AID 651589. hit rate 72% among 1,800;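 active = mean inhibition of the reporter signal across four replicates at the single tested dose of 50% or more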
Active calls of the source: *; . = no result given. Most compounds without a hit are left out; they make up all but 4% or so of the library.

SMILES	KKLEB cytotox	TWEAK-Fn14 inh	TROY signal inh	Peg3 promoter	CF NFkB block	HIF-2a inh	HIF-2a conf	HIF-1a counter	others
O=C1NCCN(CC2CCN(CCc3ccc(Cl)c(Cl)c3)CC2)C1=O	1	13	-1	-6	-2	4	.	.
CC12CCC3c4cc(CN5CCOCC5)c(O)cc4CCC3C1CCC2=O (configuration not stated)	-11	-5	5	11	6	-24	.	.
CCN1CCN(C(=S)c2ccc(-c3ccccc3)cc2)CC1	6	69*	5	22	-10	80*	95*	78*
CC(NC(=O)CSc1nnc(CC(=O)Nc2ccc(Cl)c(Cl)c2)n1C)c1ccccc1 (configuration not stated)	-7	12	-8	16	10	16	.	.
CCOC(=O)Cc1csc(N/N=C/c2ccccc2)n1	7	-3	-32	-129	-18	41*	38	6
CC1(Oc2cccc(F)c2)CCN(Cc2csc3ccccc23)C1 (configuration not stated)	-3	7	-5	-13	5	2	.	.
CCOC(=O)C(=Cc1cc(=O)c(OC)co1)C(=O)OCC	28	98*	42	106*	85*	94*	99*	106*
CCCCCCCCCCOC(=O)Cn1c(COc2ccc(Cl)cc2)[n+](C)c2ccccc21	1	19	43	98*	12	19	.	.	Mdm2 MdmX conf=103*
COc1c(Cl)cc(Cl)cc1/C=C/C(=O)c1ccc(NC(=O)c2cccs2)cc1	-82*	79*	3	100*	88*	87*	-97	107*	Mdm2 MdmX conf=99*
Nc1cc2[nH]c(=O)c3ccccc3c2cc1Br	7	-35	-37	2	-71	-27	.	.
CN(C)c1cc[n+](CCC(=O)Nc2cccc([N+](=O)[O-])c2N)cc1	7	18	4	-9	-9	14	.	.
COc1ccc(C(=O)c2no[n+]([O-])c2C(=O)c2ccc(OC)cc2)cc1	-80*	24	-13	66*	90*	65*	16	33
Cn1ncc2c(O/N=C(\N)c3ccc(C(F)(F)F)cc3)ncnc21	-2	-17	13	107*	7	94*	-13	-51
CS(=O)(=O)c1cnc(-c2ccccc2)nc1Sc1ccc(F)cc1	-14	13	-5	5	28	-7	.	.
CC(=O)Nc1ccc(Nc2nc3ccccc3nc2NS(=O)(=O)c2ccc(Cl)c([N+](=O)[O-])c2)cc1	10	-21	11	7	-31	-17	.	.
CCCCN1C(=O)C(CC(=O)NC(c2ccccc2)c2ccccc2)CC(C(=O)N(C(C)C)C(C)C)=C1C (configuration not stated)	-2	14	-10	2	4	3	.	.
COC(=O)c1ccccc1OCCOCCOc1cccc2cccnc12	-3	-4	3	16	6	23	.	.
COc1ccc(-c2cc(C(F)(F)F)nc(SCC(=O)N3CCOCC3)n2)cc1OC	-10	-18	-13	8	16	2	.	.
CN(C(=O)Cn1nnc2ccccc2c1=O)C1CCCCC1	1	8	-17	-10	18	-31	.	.
Cc1cccc(C(=O)Nc2ccc(C(=O)/C=C/c3cccnc3)cc2)c1	-16	0	-76	109*	38	76*	-104	104*
CC(=O)Nc1sc2c(c1-c1nc3ccccc3s1)CN(C(C)C)CC2	-44	1	12	98*	-83	9	.	.	Mdm2 MdmX conf=103*
